Measurements taken from PubChem BioAssay (NCI).
The panel holds about 79,000 compounds, 15% with a hit somewhere; the sample as a whole holds those more often. Calls of active or inactive are those of the source. Cut-off read from the data, not from the text of the source: active = growth inhibition above about 70%; inactive = the rest.

Experiments:
[1] = NCI Yeast Anticancer Drug Screen. Data for the mlh1 strain (AID 171);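 note: 0% = growth of vehicle-treated control cultures of the same strain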; conditions: S. cerevisiae mlh1 strain growth inhibition, stronger effect = higher value
In short: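 Read-out: growth inhibition versus vehicle controls. Strain: engineered yeast with a defined DNA repair or cell cycle defect, compound-treated.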

[2] = NCI Yeast Anticancer Drug Screen. Data for the sgs1 strain (AID 173);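 note: 0% = growth of vehicle-only control cultures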; conditions: S. cerevisiae sgs1 mutant, stronger effect = higher value
In short: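 Read-out: yeast growth inhibition relative to vehicle controls, following compound exposure of a strain with a defined DNA repair/cell cycle alteration.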

[3] = NCI Yeast Anticancer Drug Screen. Data for the mlh1 rad18 strain (AID 175); conditions: S. cerevisiae mlh1 rad18 strain growth inhibition, stronger effect = higher value
In short: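 Yeast w/ defined DNA-repair lesions; compound exposure; growth vs vehicle controls → % inhibition.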

[4] = NCI Yeast Anticancer Drug Screen. Data for the rad18 strain (AID 177); conditions: S. cerevisiae rad18 mutant growth inhibition, stronger effect = higher value
In short: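 Readout: growth inhibition vs vehicle controls. Cells: genetically altered yeast strain, DNA repair defect.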

[5] = NCI Yeast Anticancer Drug Screen. Data for the rad52 strain (AID 147);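 note: 0% = growth of vehicle-treated control cultures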; conditions: S. cerevisiae rad52 mutant growth inhibition, stronger effect = higher value
In short: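 Read-out: growth inhibition versus vehicle-treated controls. Cells were a DNA repair-deficient yeast strain treated with compounds.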

[6] = NCI Yeast Anticancer Drug Screen. Data for the wt1 strain (AID 149);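 note: 0% = growth of vehicle-treated wt1 cultures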; conditions: S. cerevisiae wt1 strain (SPY 50644) growth inhibition, stronger effect = higher value
In short: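 Yeast wt1 strain exposed to compounds; growth inhibition measured relative to vehicle-treated controls.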

[7] = NCI Yeast Anticancer Drug Screen. Data for the rad50EPP+ strain (AID 151);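 note: 0% = growth of vehicle-treated control cultures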; conditions: S. cerevisiae rad50 mutant strain, stronger effect = higher value
In short: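 Growth inhibition read against vehicle controls in rad50EPP+ yeast, a strain altered in DNA damage repair, after compound exposure.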

[8] = NCI Yeast Anticancer Drug Screen. Data for the mgt1 strain (AID 153); conditions: S. cerevisiae mgt1 mutant growth inhibition, stronger effect = higher value
In short: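 mgt1 yeast grown with test compound; read-out is growth inhibition versus vehicle-treated cultures.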

[9] = NCI Yeast Anticancer Drug Screen. Data for the rad50 strain (AID 155);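 note: 0% = growth of vehicle-only cultures of the same strain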; conditions: S. cerevisiae rad50 strain growth inhibition, stronger effect = higher value
In short: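 Yeast carrying a defined DNA repair defect were exposed to test compounds, and growth was compared with vehicle-treated controls to give percent inhibition.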

[10] = NCI Yeast Anticancer Drug Screen. Data for the mec2-1 strain (AID 157); conditions: S. cerevisiae mec2-1 strain, stronger effect = higher value
In short: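 Yeast mec2-1 mutant treated with compound. Readout: growth inhibition vs vehicle controls.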

[11] = NCI Yeast Anticancer Drug Screen. Data for the sgs1 mgt1 strain (AID 161);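 note: 0% = growth of cultures given vehicle only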; conditions: S. cerevisiae sgs1 mgt1 strain, stronger effect = higher value
In short: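 Mutant yeast exposed to compound; growth scored against vehicle-only wells.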

[12] = NCI Yeast Anticancer Drug Screen. Data for the CLN2oe strain (AID 163);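 note: 0% = growth of vehicle-only control cultures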; conditions: S. cerevisiae CLN2oe strain, stronger effect = higher value
In short: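 Read-out: yeast growth inhibition, expressed relative to vehicle-only controls. The strain bears an engineered cell-cycle alteration.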

[13] = NCI Yeast Anticancer Drug Screen. Data for the cln2 rad14 strain (AID 165);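 note: 0% = growth equal to vehicle treated cultures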; conditions: S. cerevisiae cln2 rad14 strain, stronger effect = higher value
In short: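 cln2 rad14 yeast strain; compound exposure; growth inhibition read vs vehicle controls.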

[14] = NCI Yeast Anticancer Drug Screen. Data for the bub3 strain (AID 167); conditions: S. cerevisiae bub3 mutant strain, stronger effect = higher value
In short: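 Compounds were applied to a genetically altered yeast strain carrying a cell-cycle control defect. Growth inhibition was scored against vehicle-treated controls.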

[15] = NCI Yeast Anticancer Drug Screen. Data for the wt2 strain (AID 169);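 note: 0% = growth of vehicle-treated yeast cultures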; conditions: S. cerevisiae wt2 strain growth inhibition, stronger effect = higher value
In short: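 Read-out: growth inhibition versus vehicle-treated control cultures after compound exposure of the yeast strain.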

[16] = NCI Yeast Anticancer Drug Screen. Data for the rad14 strain (AID 159);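 note: 0% = growth of vehicle-treated control cultures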; conditions: S. cerevisiae rad14 strain growth inhibition, stronger effect = higher value
In short: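 Yeast cells carrying a defined DNA-repair defect were exposed to compounds, and growth inhibition was calculated relative to vehicle-treated control cultures.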

[17] = at 5.0 µM (retest, dose inferred, filed as 0.5)
[18] = at 50.0 µM (retest, dose inferred, filed as 5.0)

Measured: growth inhibition

CC/C(=C(\c1ccccc1)c1ccc(OCCN(C)C)cc1)c1ccccc1
inactive: [1]; at 1.2 µM -3% | [1]; at 3.7 µM 0% | [2]; at 1.2 µM 0% | [2]; at 3.7 µM 1% | [3]; [17] 46% | [3]; at 50.0 µM 40.4% | [4]; at 1.2 µM 13% | [4]; at 3.7 µM 12%
active: [1]; at 11.0 µM 82% | [1]; at 33.0 µM 97% | [1]; at 100.0 µM 97% | [2]; at 11.0 µM 84% | [2]; at 33.0 µM 97% | [2]; at 100.0 µM 97% | [3]; [18] 99% | [4]; at 11.0 µM 71% | [4]; at 33.0 µM 98% | [4]; at 100.0 µM 98%

O=C(CC(=O)n1nc(-c2ccccc2)c(N=Nc2ccccc2C(=O)O)c1-c1ccccc1)Nc1ccc(Cl)cc1
inactive: [5]; at 1.2 µM -2% | [5]; at 3.7 µM -1% | [5]; at 11.0 µM -1% | [5]; at 33.0 µM -2% | [5]; at 100.0 µM 8% | [6]; at 1.2 µM -1% | [6]; at 3.7 µM -4% | [6]; at 11.0 µM -3% | [6]; at 33.0 µM -4% | [6]; at 100.0 µM -4% | [7]; at 1.2 µM 2% | [7]; at 3.7 µM 6% | [7]; at 11.0 µM 15% | [7]; at 33.0 µM 23% | [7]; at 100.0 µM 37% | [8]; at 1.2 µM -2% | [8]; at 3.7 µM -3% | [8]; at 11.0 µM -5% | [8]; at 33.0 µM -6% | [8]; at 100.0 µM 7% | [9]; at 1.2 µM -2% | [9]; at 3.7 µM 1% | [9]; [17] 7% | [9]; at 11.0 µM 1% | [9]; at 33.0 µM 2% | [9]; [18] 16% | [9]; at 50.0 µM 49% | [9]; at 100.0 µM 14% | [10]; at 1.2 µM -2% | [10]; at 3.7 µM -1% | [10]; [17] 3% | [10]; at 11.0 µM -2% | [10]; at 33.0 µM -3% | [10]; [18] 4% | [10]; at 50.0 µM 36.2% | [10]; at 100.0 µM 2% | [11]; [17] -5% | [11]; [18] 20% | [11]; at 50.0 µM 41.7% | [12]; at 1.2 µM -4% | [12]; at 3.7 µM -3% | [12]; at 11.0 µM -7% | [12]; at 33.0 µM -10% | [12]; at 100.0 µM -15% | [13]; [17] 2% | [13]; [18] 24% | [13]; at 50.0 µM 9.4% | [14]; at 1.2 µM 8% | [14]; at 3.7 µM 15% | [14]; [17] 6% | [14]; at 11.0 µM 28% | [14]; at 33.0 µM 46% | [15]; at 1.2 µM -3% | [15]; at 3.7 µM -3% | [15]; at 11.0 µM -3% | [15]; at 33.0 µM -6% | [15]; at 100.0 µM 4% | [1]; at 1.2 µM -2% | [1]; at 3.7 µM -3% | [1]; at 11.0 µM -3% | [1]; at 33.0 µM -6% | [1]; at 100.0 µM 6% | [2]; at 1.2 µM -2% | [2]; at 3.7 µM -1% | [2]; at 11.0 µM 1% | [2]; at 33.0 µM 0% | [2]; at 100.0 µM 21% | [3]; [17] -11% | [3]; [18] 43% | [3]; at 50.0 µM 36% | [4]; at 1.2 µM -4% | [4]; at 3.7 µM -1% | [4]; at 11.0 µM 3% | [4]; at 33.0 µM 6% | [4]; at 100.0 µM 43%
active: [14]; [18] 71% | [14]; at 50.0 µM 88.7% | [14]; at 100.0 µM 72%

CCOP(=O)(OCC)C(Cc1ccccc1)N=C(c1ccccc1)c1ccccc1 (centres undefined)
active: [5]; at 33.0 µM 91% | [5]; at 100.0 µM 98% | [6]; at 33.0 µM 95% | [6]; at 100.0 µM 98% | [7]; at 33.0 µM 81% | [7]; at 100.0 µM 94% | [9]; at 33.0 µM 96% | [9]; at 50.0 µM 98.6% | [9]; at 100.0 µM 98% | [10]; at 33.0 µM 97% | [10]; at 50.0 µM 70.5% | [10]; at 100.0 µM 98% | [16]; at 33.0 µM 73% | [16]; at 100.0 µM 98% | [11]; at 50.0 µM 98.8% | [12]; at 33.0 µM 87% | [12]; at 100.0 µM 98% | [13]; at 50.0 µM 97.8% | [14]; at 33.0 µM 88% | [14]; at 50.0 µM 99% | [14]; at 100.0 µM 98% | [15]; at 33.0 µM 97% | [15]; at 100.0 µM 98% | [1]; at 33.0 µM 90% | [1]; at 100.0 µM 98% | [2]; at 33.0 µM 93% | [2]; at 100.0 µM 97% | [3]; at 50.0 µM 98.7% | [4]; at 33.0 µM 87% | [4]; at 100.0 µM 98%
inactive: [5]; at 1.2 µM -21% | [5]; at 3.7 µM -16% | [5]; at 11.0 µM 4% | [6]; at 1.2 µM -18% | [6]; at 3.7 µM -28% | [6]; at 11.0 µM -5% | [7]; at 1.2 µM 8% | [7]; at 3.7 µM 12% | [7]; at 11.0 µM 44% | [9]; at 1.2 µM -12% | [9]; at 3.7 µM -7% | [9]; [17] 12% | [9]; at 11.0 µM 27% | [9]; [18] 7% | [10]; at 1.2 µM 18% | [10]; at 3.7 µM 8% | [10]; [17] -3% | [10]; at 11.0 µM 18% | [10]; [18] 4% | [16]; at 1.2 µM 2% | [16]; at 3.7 µM -6% | [16]; at 11.0 µM -8% | [11]; [17] -14% | [11]; [18] -1% | [12]; at 1.2 µM -50% | [12]; at 3.7 µM -18% | [12]; at 11.0 µM -21% | [13]; [17] -1% | [13]; [18] -1% | [14]; at 1.2 µM -35% | [14]; at 3.7 µM -35% | [14]; [17] -7% | [14]; at 11.0 µM -41% | [14]; [18] -11% | [15]; at 1.2 µM 6% | [15]; at 3.7 µM 6% | [15]; at 11.0 µM -2% | [1]; at 1.2 µM 1% | [1]; at 3.7 µM 0% | [1]; at 11.0 µM 5% | [2]; at 1.2 µM 7% | [2]; at 3.7 µM 10% | [2]; at 11.0 µM 15% | [3]; [17] -18% | [3]; [18] 22% | [4]; at 1.2 µM 8% | [4]; at 3.7 µM 4% | [4]; at 11.0 µM 29%
